An excerpt weighted towards active compounds, which were near 6.7% of everything screened.
MCF10A rerep – A quantitative high throughput screen for small molecules that induce DNA re-replication in MCF 10a normal breast cells; hit rate 2.9% among 350,000; MCF 10A DNA re-replication, Hoechst nuclear intensity, 48 h; Potency, µM (doses to about 46.1 µM), without a hit: at the top dose activity, positive = re-replication, hits mostly activators; note: % of control where 0% means no effect; nearly all actives have a fitted effect of over 50% in size
SW480 rerep – A quantitative high throughput screen for small molecules that induce DNA re-replication in SW480 colon adenocarcinoma cells | SW480 DNA re-replication, Hoechst DNA content imaging, 48 h | Potency, µM (series often up to 46.1 µM), for inactives: at the top dose re-replication activation, most hits filed as activators | hit rate 1.8% among 340,000 | AID 624297, 2012; note: % of control where 0% means no effect; nearly all actives have a fitted effect of over 55% in size
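Cells (250 per well) received 23 nL compound or DMSO by pin tool and were kept 48 hr at 37 C, 5% CO2. Nuclei were then stained with Hoechst for 40 min and scanned for DNA content.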
PINK1 modulator – A Quantitative High throughput Screen to Identify Chemical Modulators of PINK1 Expression; PINK1 immunofluorescence, high-content cytometry, 24 h; Potency, µM (highest dose often 76.6 µM), for inactives: at the top dose activation (PINK1 increase), most hits filed as activators; hit rate 0.2% among 410,000; AID 624263, 2012; active = well fitted activation curve with a large enough effect; inconclusive = small, poorly fitted or top-dose-only effect; cell line not stated here; note: % of control where 0% means no effect; nearly all actives have a fitted effect of over 65% in size
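Cells are seeded, rested 12 hours, then given compound at five concentrations or DMSO for 24 hours. After fixation, blocking and antibody staining, PINK1 amount and mitochondrial localization are scored; CCCP serves as control.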
KB-V1 cytotox – qHTS assay for MDR1-selective chemotherapeutics: Primary screen using the drug-selected MDR subline cells KB-V1; KB-V1 MDR cells viability, CellTiter-Glo, 72 h; Potency, µM (top dose mostly 46.1 µM), hits mostly cytotoxic; hit rate 3.4% among 400,000; AID 1347076, 2019; note: % is set by controls: 0 for no effect and ±100 for the full control effect; nearly all actives have a fitted effect of over 60% in size
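Cytotoxicity via CellTiter-Glo luminescence after 72 h compound exposure at 37 degrees C. Cells: drug-selected KB-V1 line, DMEM phenol-red free plus 10% FBS. Compounds tested at multiple concentrations; normalized data fitted to concentration-effect curves.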
KB-3-1 tox – qHTS assay for MDR1-selective chemotherapeutics: Primary screen using the parental adenocarcinoma cell KB-3-1. KB-3-1 viability, CellTiter-Glo ATP luminescence, 72 h. Potency, µM (titrated, usually from 46.1 µM), most hits filed as cytotoxic. hit rate 1.4% among 400,000; note: % is set by controls: 0 for no effect and ±100 for the full control effect; nearly all actives have a fitted effect of over 60% in size
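Cells are dispensed, compounds pinned in, plates held at 37 °C for 72 h, then CellTiter-Glo is added and luminescence read after 10 minutes. Cell line: parental KB-3-1 in phenol-red-free DMEM, 10% FBS.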
The depositor's hits bear a star; i = inactive; ? = inconclusive; . = not tested or not shown; ! = a repeat was not active; [ ] = remark or other dose. Unless noted, calls come from the whole dose curve; as a rule, active = well fitted curve in the direction sought with a large enough effect; inconclusive = small, poorly fitted or top-dose-only effect, or another doubt; inactive = no such curve, though single readings can be large; an effect the other way counts as inactive or inconclusive. Potency is the fitted concentration of half-maximal effect.

SMILES	MCF10A rerep	SW480 rerep	PINK1 modulator	KB-V1 cytotox	KB-3-1 tox
c1ccc(C2=Nn3c(nnc3-c3n[nH]c4c3CCC4)SC2)cc1	?	-5.8%	4.7%	?	i
COc1ccc(-n2ncc3c(SCC(=O)N4CCN(c5ccccc5OC)CC4)ncnc32)cc1	?	0.9%	-0.6%	9.2µM*	i
CC(=O)c1ccc(NS(=O)(=O)c2cccc(S(=O)(=O)c3ccc(Cl)cc3)c2)cc1	.	.	0.4%	i	i
COc1ccc(-c2oc3ccc(N4CCOCC4)cc3c2C#CCO)cc1	18.4µM*	?	2.3%	?	?
N[C@H]1C(O)O[C@H](CO)[C@@H](O)[C@@H]1O (some centres not stated)	10.7%	-19.6%	1.1%	i	i
Cc1nnc(SCCn2c(N3CCCC(C)C3)nc3c2c(=O)n(C)c(=O)n3C)s1 (configuration not stated)	-2.2%	-14.6%	-1.4%	i	i
C=CC(=O)N1C/C(=C/c2ccccc2)C(=O)/C(=C\c2ccccc2)C1	19.3%	?	-6.5%	?	4.11µM*
CCCCNC(=O)c1cnn2c(C)c(Cc3c(F)cccc3Cl)c(C)nc12	.	.	7.8%	i	i
COc1ccc(CNC(=O)c2cncc(Br)c2)cc1	5.6%	5.6%	1.5%	i	i
Cc1cc(C)c(S(=O)(=O)Oc2ccccc2[N+](=O)[O-])c(C)c1	6.51µM*	20.6µM*	13.1%	14.6µM*	i
COc1ccc(NC(=O)CS(=O)CC(=O)Nc2cc(Cl)ccc2OC)cc1 (configuration not stated)	10.5%	0.5%	?	20.6µM*	i
CC(C)C(NS(C)(=O)=O)c1nnc2n1CCN(Cc1cccc3ncccc13)CC2 (configuration not stated)	.	.	-0.3%	.	.
COc1ccc(NC(=O)C23CC4CC(C2)CC(c2ccccc2)(C4)C3)c(OC)c1	?	?	-0.6%	14.6µM*	i
CN(C)c1nc(N)nc(CSc2nnnn2-c2ccc(Cl)cc2)n1	.	.	7.2%	i	i
O=C(/C=C/c1ccccc1Cl)Nc1ccccc1	4.0%	-5.5%	-0.8%	i	i
COc1cc2c(C(=O)N3CCN(c4cccc(Cl)c4)CC3)cn(C)c(=O)c2cc1OC	?	?	7.5%	?	?
O=C(Nc1ccccc1)[C@@H]1CC=C[C@@H]2CCN(Cc3ccc(Cl)c(Cl)c3)C(=O)[C@@H]21	-3.2%	4.7%	6.1%	20.6µM*!	i
Cc1oc(-c2ccccc2NS(C)(=O)=O)nc1CN(C)Cc1ccc(Cl)cc1	.	.	-0.9%	.	.
Cc1ccc(C)c(CNS(=O)(=O)c2c(C(=O)N3CCCC3)c(C)n(C)c2C)c1	-1.0%	-4.5%	-0.4%	i	i
O=C(NNC(=O)c1cccc(S(=O)(=O)Nc2ccccc2F)c1)c1ccncc1	.	.	0.3%	i	i
CCC1CCCCN1C(=O)COC(=O)c1ccc(Br)o1 (configuration not stated)	-4.5%	-33.8%	1.0%	i	i
COC(=O)[C@]12CCCCC=C1N(Cc1ccco1)C(=O)[C@H](CC(=O)NCc1cccc3ccccc13)C2	.	.	-0.5%	i	?
O=C(c1cccc([N+](=O)[O-])c1)n1nc(-c2ccccc2)nc1NCc1ccccc1	6.0%	-4.2%	1.9%	i	?
CCn1c(SCC(=O)N2CCCCC2)nc2c1c(=O)n(C)c(=O)n2C	-4.6%	-25.6%	0.3%	i	i
Cc1ccc(-n2ncc3c(=O)n(CC(=O)NCc4ccco4)cnc32)cc1	?	?	12.5%	?	?
SMILES	MCF10A rerep	SW480 rerep	PINK1 modulator	KB-V1 cytotox	KB-3-1 tox
Cc1nc2ccccc2n1/N=C/c1ccc([N+](=O)[O-])s1	18.4µM*	?	?	11.6µM*	?
COc1ccc(C2=C(C)C(=O)N(Cc3ccc(C(=O)Nc4cccc(F)c4)cc3)S2(=O)=O)cc1	.	.	1.2%	i	i
O=C1Nc2ccccc2/C1=C/c1ccccc1F	?	?	8.9%	i	i
O=C(Oc1c(Cl)cc(Cl)c2cccnc12)c1cccc([N+](=O)[O-])c1	10.3µM*	?	1.6%	i	14.6µM*
CN(C)c1ccc(NC(=O)/C=C/c2c(Cl)cccc2Cl)cc1	16.4µM*	6.2%	?	13µM*	?
Cc1cc(C)cc(NC(=O)C(=O)NCC2CCCN2S(=O)(=O)c2cccs2)c1 (configuration not stated)	?	19.5%	2.5%	i	i
COc1cccc(-c2nnc(NC(=O)c3cccc(F)c3)o2)c1	23.1µM*	20.9%	0.0%	?	i
Nc1nc(CN2CCN(Cc3ccccc3)CC2)nc(Nc2ccccc2)n1	1.8%	4.4%	6.9%[38.3 µM]	20.6µM*	?
CCOC(=O)c1[nH]c(C)c(C(=O)N2CCc3ccccc32)c1C	0.411µM*	0.517µM*	4.9%	0.326µM*	0.326µM*
COC1=CC(=O)OC(c2ccco2)C1 (configuration not stated)	-4.1%	-3.0%	1.6%	i	i
CCOC(=O)CSc1nc2ccccc2c(=O)n1-c1ccc(C(=O)NCCOC)cc1	1.0%	-4.3%	?	?	i
CCCCC(=O)NC(c1ccc(C(C)C)cc1)c1ccc2cccnc2c1O (configuration not stated)	18.4µM*	?	11.6%	i	?
CCN(CC(=O)Nc1ccc(NC(C)=O)cc1)C(=O)CN1C(=O)NC(C)(c2ccc3ccccc3c2)C1=O (configuration not stated)	2.5%	?	-0.3%	i	i
CCOCCOC(=O)c1[nH]c2c(c1C)C(=O)CC(c1cc(OC)c(OC)c(OC)c1)C2 (configuration not stated)	-21.6%	3.3%	0.7%	i	?
O=[N+]([O-])c1cccc(SSc2cccc([N+](=O)[O-])c2)c1	?	18.4µM*	1.7%	i	i
COc1ccc(S(=O)(=O)N2CCCCCC2)cc1C(=O)N(C)CC(=O)Nc1ccc(Cl)c(Cl)c1	-12.6%	-23.6%	6.0%	i	i
COC(=O)c1ccc2c(=O)n(-c3ccccc3F)c(=S)[nH]c2c1	5.2%	-1.6%	4.8%	18.4µM*	?
Cc1cc(C)n2nc(SCc3nnc(SCc4ccccc4)s3)nc2n1	-0.8%	-1.0%	5.2%[38.3 µM]	13µM*	i
COc1ccc(C(=O)Nc2cc(C)c(NC(=O)c3ccccn3)cn2)cc1	-6.8%	0.9%	0.1%	i	i
NC(=S)N/N=C1\CCSc2ccc(Cl)cc21	-1.6%	18.4µM*	1.2%	?	i
O=C(COc1cccc(Cl)c1)N/N=C\c1cc2ccccc2nc1Cl	?	-0.1%	9.1%	?	i
COc1ccc2nc3c(cc2c1)c(NC(=O)CC(C)C)nn3CC(C)C	7.31µM*	8.2µM*	7.5%	i	i
Cn1c(-c2ccc(C=O)s2)nc2c3ccccc3c3ccccc3c21	10.3µM*	?	3.9%	?	?

Compound activity (PubChem)
